Common to all, as to assay: qHTS profiling for inhibitors of Plasmodium falciparum proliferation (AID 504749); note: nearly all actives have a fitted effect of over 60% in size
Conditions in all cases: P. falciparum in erythrocytes, SYBR Green DNA, 72 h; series mostly up to 28.7 µM
In general terms: In qHTS, concentration-response curves come from the screen itself.

The subject of assay [1] is DIV30. In short, it runs like this:
(§1)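 Readout was DNA-dye fluorescence from lysed cultures, ex 485/em 535 nm. Parasitized red cells had grown 72 h with compound; data scaled between 0.29 uM artemisinin and DMSO wells and corrected using vehicle-only plates.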

Assay [2] has as its system Dd2. A digest of the protocol: as §1
In assay [3] the test system is ECU. A digest of the protocol: as §1
Assay [4] concerns FAB9. A digest of the protocol:
as §1

In assay [5] the test system is GB4. A digest of the protocol: as §1
The test system of assay [6] is HB3. A digest of the protocol:
as §1

The subject of assay [7] is ICS. In short, it runs like this:
as §1

Assay [8] relates to JCK. In short, it runs like this:
as §1

Assay [9] concerns N140. In short, it runs like this:
as §1

Assay [10] deals with P93_24. A digest of the protocol:
as §1

This passage reports Potency results from PubChem BioAssay (NCATS).

Values joined by “and” are separate entries in the source; they are usually repeats but may differ in a detail not shown here. Equal values may be shown once. Records with an inconclusive call do not appear. Active and inactive are the calls of the source. Calls come from the whole dose curve; as a rule, active = well fitted inhibition curve with a large enough effect; inconclusive = small, poorly fitted or top-dose-only effect; inactive = flat fitted curve, though single readings scatter.
Potency is the fitted concentration of half-maximal effect.

For the compound `O=[N+]([O-])c1ccc(F)c([N+](=O)[O-])c1`, the Potency result in assay [1], in [2], in assay [3], in assay [4], in assay [5] and in assay [6] was “inactive” throughout. The Potency entry in assay [7], in assay [8], in assay [9] and in assay [10] was “inactive” each time.
For `O=C(CCl)c1ccc(Oc2ccc(C(=O)CCl)cc2)cc1`, the Potency result in [1], in assay [2], in assay [3], in [4], in [5] and in assay [6] was “inactive” throughout. In addition, the Potency result in [7], in [8], in assay [9] and in [10] was “inactive” throughout.
`CC(=O)OO`: the Potency result in assay [1], in assay [2], in assay [3], in assay [4], in assay [5] and in assay [6] was “inactive” throughout. Also, the Potency entry in [7], in assay [8], in [9] and in assay [10] was “inactive” in each case.
With `C#CC(C)(O)CC` (stereo not given), the Potency entry in assay [1], in [2], in assay [3], in [4], in assay [5] and in assay [6] was “inactive” throughout. Further, the Potency entry in assay [7], in [8], in assay [9] and in assay [10] was “inactive” throughout.
Turning to `CCCC(C)(COC(N)=O)COC(=O)NC1CC1` (stereo not given), the Potency entry in assay [1], in assay [2], in assay [3], in assay [4], in [5] and in assay [6] was “inactive” each time. The Potency result in assay [7], in assay [8], in assay [9] and in assay [10] was “inactive” in each case.
As for `CCCC(=O)OC(C(Cl)(Cl)Cl)P(=O)(OC)OC` (stereo not given), the Potency entry in [1], in [2], in assay [3], in assay [4], in assay [5] and in assay [6] was “inactive” each time. Further, the Potency result in [8] and in assay [9] was “inactive” each time.
As for `[O]=[Cd]`, the Potency result in [1], in assay [2], in assay [3], in assay [4], in assay [5] and in assay [6] was “inactive” in each case. In addition, the Potency result in assay [7], in assay [8], in assay [9] and in assay [10] was “inactive” throughout.
Regarding `ClC1C(Cl)C(Cl)C(Cl)C(Cl)C1Cl` (stereo not given), the Potency result in assay [1], in [2], in assay [3], in assay [4], in assay [5] and in assay [6] was “inactive” throughout. The Potency entry in assay [7], in [8], in assay [9] and in [10] was “inactive” each time.
Take `O=c1[nH]c(=O)n(Cl)c(=O)n1Cl`: the Potency result in assay [1], in assay [2], in assay [3], in [4], in assay [5] and in assay [6] was “inactive” throughout. For the same compound, the Potency entry in assay [7], in assay [8], in [9] and in [10] was “inactive” in each case.
For the compound `F/C(COc1ccc2c(c1)[nH]c1ccccc12)=C1/CN2CCC1CC2`, the Potency in assay [1] is 10.7 µM (active); in assay [2], 5.62 µM (active); in assay [7], 3.55 µM (active); in assay [9], 10 µM (active); in assay [10] it was 6.31 µM (active). Also, in assay [4], the Potency entry was “inactive”.
Take `CC(C)Nc1ccc(Nc2ccccc2)cc1`: the Potency in assay [1] was 4.78 µM (active); in assay [2] it was 10 µM (active); in [3], 11.2 µM (active); in assay [4], 10 µM (active); in [5], 5.36 µM (active); in assay [7] it was 7.08 µM (active). The Potency in assay [9] and in assay [10] was 7.94 µM (active) throughout.
With `c1csc(C2(N3CCCCC3)CCCCC2)c1`, the Potency result in assay [1], in assay [3], in assay [4], in assay [5], in assay [6] and in [7] was “inactive” each time. The Potency result in [8], in [9] and in [10] was “inactive” throughout.
Turning to `C=CCC1(C(C)CCC)C(=O)N=C(S)NC1=O` (stereo not given), the Potency entry in assay [2], in [3], in assay [4], in assay [6], in [7] and in assay [8] was “inactive” in each case. Also, the Potency result in assay [9] and in assay [10] was “inactive” throughout.
As to `CCCCCCCCCC(=O)O[C@H]1CC[C@H]2[C@@H]3CCC4=CC(=O)CC[C@]4(C)[C@H]3CC[C@]12C`, the Potency entry in [1], in assay [2], in [3], in assay [4], in [5] and in assay [6] was “inactive” throughout. Further, the Potency entry in [8], in assay [9] and in [10] was “inactive” each time.
In the case of `OC(c1ccccc1)(c1ccccc1)C1CN2CCC1CC2` (stereo not given), the Potency entry in assay [4], in assay [6], in assay [8], in assay [9] and in [10] was “inactive” in each case.
For `CCOP(=O)(OCC)O/C(=C/Cl)c1ccc(Cl)cc1Cl`, the Potency result in assay [2], in [3], in assay [4], in [6], in assay [8] and in [9] was “inactive” in each case.
For `C/C(=C\c1csc(C)n1)[C@@H]1C[C@@H]2O[C@]2(C)CCC[C@H](C)[C@H](O)[C@@H](C)C(=O)C(C)(C)[C@@H](O)CC(=O)O1`, the Potency in assay [1] is 0.0048 µM (active); in assay [2], 0.0013 µM (active); in [3], 0.0045 µM (active); in assay [5], 0.0019 µM (active); in assay [6] it was 0.0009 µM (active); in assay [7], 0.0018 µM (active). Further, the Potency was 0.0089 µM (active) in assay [8], 0.0045 µM (active) in [9] and 0.0035 µM (active) in [10].
As to `CN1[C@@H]2CC[C@H]1CC(OC1c3ccccc3CCc3ccccc31)C2` (stereo not given in full), the Potency entry in assay [1], in assay [4], in assay [6] and in [8] was “inactive” throughout. The Potency in [3] is 3.55 µM (active); in [10], 3.98 µM (active).
Regarding `CC1CCC(C(C)C)C(OC(=O)c2ccccc2N)C1` (stereo not given), the Potency result in [1], in assay [3], in [4], in assay [8], in assay [9] and in assay [10] was “inactive” throughout.
For `CCOc1ccc2c3c1O[C@H]1[C@@H](O)C=C[C@H]4[C@@H](C2)N(C)CC[C@@]341`, the Potency entry in assay [2], in assay [3], in assay [4], in [6], in [7] and in assay [8] was “inactive” each time. Besides, the Potency entry in assay [9] and in assay [10] was “inactive” throughout.
On to `CCN(CC)C(=O)/C(Cl)=C(\C)OP(=O)(OC)OC`, for which the Potency result in [2], in [3], in assay [4], in assay [6], in [7] and in [8] was “inactive” each time. Moreover, the Potency entry in assay [9] and in [10] was “inactive” each time.
On to `C[C@H]1CCC[C@H](O)CCCCCc2cc(O)cc(O)c2C(=O)O1`, for which the Potency entry in [1], in assay [2], in assay [4], in [6], in [8] and in assay [10] was “inactive” throughout.
As for `CN1CCCC(=C(c2cccs2)c2cccs2)C1`, the Potency in assay [2] is 11.2 µM (active); in assay [5], 8.49 µM (active). Besides, the Potency entry in assay [3], in assay [4], in assay [6] and in [8] was “inactive” each time.
Consider `COc1ccc2c(c1OC)C(=O)OC2C1c2cc3c(cc2CCN1C)OCO3` (stereo not given), for which the Potency result in assay [2], in assay [3], in assay [4], in [6], in [7] and in [8] was “inactive” in each case. The Potency result in assay [9] and in assay [10] was “inactive” throughout.
Consider `CC12NC(Cc3ccccc31)c1ccccc12` (stereo not given), for which the Potency entry in [1], in assay [3], in assay [4], in [6], in assay [8] and in [9] was “inactive” throughout. The Potency in assay [2] is 11.2 µM (active); in assay [10], 10 µM (active).
`CCNC(C)Cc1cccc(C(F)(F)F)c1` (stereo not given): the Potency result in assay [1], in assay [2], in [4], in assay [6], in [7] and in [8] was “inactive” each time. Also, the Potency result in assay [9] and in assay [10] was “inactive” in each case.
Consider `CC(C)(C)c1cc(O)ccc1O`, for which the Potency in [1] was 9.53 µM (active); in [2] it was 4.47 µM (active); in [3] it was 7.94 µM (active); in assay [5] it was 3.79 µM (active) and 12 µM (active); in assay [6] it was 10 µM (active); in assay [7], 3.16 µM (active) and 2 µM (active). Moreover, the Potency in assay [9] is 11.2 µM (active); in assay [10] it was 11.2 µM (active) and 8.91 µM (active).
Consider `CNC(=O)Oc1ccccc1C(=O)Nc1ccccc1`, for which the Potency in assay [3] is 11.2 µM (active); in assay [5], 15.1 µM (active); in assay [7], 12.6 µM (active). The Potency entry in [4] and in [6] was “inactive” throughout.
